The whole screen tested about 420,000 compounds, of which about 50,000 (12%) were called active. Roughly 26% stayed inconclusive and do not appear here. The call rests on the fitted dose curve; in most records, active means well fitted inhibition curve with a large enough effect; inconclusive means small, poorly fitted or top-dose-only effect; inactive means flat fitted curve, though single readings scatter. The entries come from a sample that favours actives as a whole. Where a call stands in place of a potency, no number is given.
experiment: qHTS for Inhibitors of human tyrosyl-DNA phosphodiesterase 1 (TDP1): qHTS in cells in presence of CPT; conditions: chicken DT40 Tdp1-/-;hTDP1 cells + 20 nM CPT, ATP luminescence, 48 h; series mostly up to 46.2 µM; further: nearly all actives have a fitted effect of over 55% in size
Summary of the method: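 Chicken DT40 Tdp1-/- cells stably complemented with human TDP1 were seeded at 400 cells/well in medium containing 20 nM camptothecin, exposed to pin-transferred compounds, and grown at 37 °C for at least 48 hr. Viability was read as ATP luminescence.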
Potency means the concentration at half of the fitted maximal effect.

SMILES | Potency
C[C@@H]1O[C@@H](OC[C@H]2O[C@@H](Oc3c(-c4ccc(O)cc4)oc4cc(O)cc(O)c4c3=O)[C@H](O)[C@@H](O)[C@@H]2O)[C@H](O)[C@H](O)[C@H]1O | inactive
Cn1c(=N)n(CC(O)c2cccs2)c2ccccc21 (stereo unspecified) | inactive
COc1ccc(C(=O)Nc2ncc3c(n2)-c2ccccc2CC3)cc1 | inactive
O=C(COC(=O)/C=C/c1ccc(Br)o1)Nc1cccc(S(=O)(=O)N2CCOCC2)c1 | inactive
Cc1cc(C(=O)N/N=C/c2ccccc2[N+](=O)[O-])c(C)o1 | inactive
O=C(c1cc(C(=O)N2CCN(c3ccc(F)cc3)CC2)cc([N+](=O)[O-])c1)N1CCN(c2ccc(F)cc2)CC1 | 8.2 µM (active)
CCCOc1ccc(N/C=C/C(=O)C(C)(C)C)cc1 | inactive
COc1ccccc1NC(=O)C1CCN(C(=O)c2ccc(C(C)(C)C)cc2)CC1 | 23.1 µM (active)
CCOC(=O)c1cnc(-c2ccccc2)nc1Oc1ccc(C)cc1 | inactive
COc1ccc(C2=NOC(COC(=O)c3ccc4ccccc4n3)C2)cc1 (stereo unspecified) | inactive
COc1cc(NS(=O)(=O)c2ccc(NC(=S)NC(=O)c3ccc(Br)cc3)cc2)ncn1 | inactive
COc1ccc2[nH]cc(CCNc3ncnc4ccc(-c5ccc(C(=O)N(C)C)cc5)cc34)c2c1 | 20.6 µM (active)
CC1(C)OC(=O)C2=C(C[C@@H](C3CC3)O[C@H]2c2ccc(Cl)cc2)O1 | inactive
Cc1ccc(NC(=O)CN2C(=O)NC(C)(c3ccc(Cl)cc3)C2=O)c(Br)c1 (stereo unspecified) | inactive
COc1cc(/C=C/C(=O)OCC(=O)Nc2cccc(Oc3ccccc3)c2)ccc1O | inactive
COc1ccc(NC(=O)C2=NNC(=O)CC2)cc1S(=O)(=O)N1CCCCC1 | inactive
CCN(CC)CCNC(=O)CN1N=C(c2ccc(OC)cc2)CCC1=O | inactive
COc1cccc(CNC(=O)C2CC(=O)N(C3CCCCCCC3)C2)c1 (stereo unspecified) | inactive
Cc1ccccc1/C=C\c1nc(O)c([N+](=O)[O-])c(=O)[nH]1 | inactive
CCOC(=O)c1c(-c2ccc(C)cc2)csc1/N=C(\C)C1=C(O)c2ccccc2C1=O | 23.1 µM (active)
Cc1ccc([C@@H]2CC(=O)[C@@H]3CN(S(=O)(=O)c4ccc(C)cc4)[C@H](c4ccccc4F)C[C@@H]3N2S(=O)(=O)c2ccc(Cl)cc2)cc1 | inactive
Cc1cccc(NS(=O)(=O)c2cc(Cl)ccc2Cl)n1 | inactive

SMILES | Potency
NC(=O)C1(Nc2ccc(-c3ccccc3)cc2)CCCC1 | inactive
CC1=C(C(=O)N2CCOCC2)CC(CC(=O)NCc2ccco2)C(=O)N1Cc1ccc(F)cc1 (stereo unspecified) | inactive
Cn1c(C(=O)N2CCC(C(N)=O)CC2)cc2c(=O)n(C)c3ccccc3c21 | inactive
CCS(=O)(=O)N1Cc2ccccc2CC1C(=O)Nc1nc2ccc(F)cc2s1 (stereo unspecified) | inactive
Cc1ccc2nc(/C(C#N)=C\c3ccc(OC(=O)c4cccs4)cc3)[nH]c2c1 | 14.6 µM (active)
COc1cc(NC(=O)c2noc3c2CSc2ccccc2-3)cc(OC)c1OC | 9.2 µM (active)
O=C(NCCN1CCOCC1)Nc1cccc(Cl)c1 | inactive
O=C(NCCCn1ccnc1)C1CCCN(S(=O)(=O)c2cc(Cl)ccc2Cl)C1 (stereo unspecified) | inactive
COCCN(CC(=O)Nc1ccccc1C)S(=O)(=O)c1ccc(S(=O)(=O)N2CCCC2)cc1 | inactive
Cc1ccccc1OCC(=O)Nc1ccc2c(c1)ncn2C | inactive
Cc1cc(C)n2nc(C(=O)OCC(=O)N(CCC#N)c3ccc(F)cc3)nc2n1 | inactive
Cc1cc(C(=O)CCl)c(C)n1CC1COc2ccccc2O1 (stereo unspecified) | 2.06 µM (active)
CCCOc1ccc(Cn2c(O)cc(=O)[nH]c2=O)cc1 | inactive
COc1c(N2CCN(C(=S)Nc3ccccc3F)C(C)C2)c(F)cc2c(=O)c(C(=O)O)cn(C3CC3)c12 (stereo unspecified) | inactive
CCOc1cccc(C(=O)Nc2cnn(Cc3ccccc3)c2)c1 | inactive
CC1CCN(C(=O)c2ccccc2NC(=O)Cc2ccccc2)CC1 | inactive
CO/N=C(\C(=O)N[C@@H]1C(=O)N2C(C(=O)O)=C(COC(C)=O)CS[C@H]12)c1csc(N)n1 (stereo in doubt) | inactive
Cc1oc2ccc(O)c(CN3CCC(C)CC3)c2c1C(=O)Nc1ccccc1 | 14.6 µM (active)
O=C(CNS(=O)(=O)c1ccc(Br)s1)N1CCN(C(=O)c2ccco2)CC1 | inactive
O=C(Cn1nnc2ccccc2c1=O)Nc1cc(C(F)(F)F)ccc1N1CCOCC1 | inactive
COc1ccc(OC)c(NC(=O)/C=C/c2ccc(C)o2)c1 | inactive
CCCSc1nc2c(c(=O)[nH]c(=O)n2C)n1CCc1ccccc1 | inactive

SMILES | Potency
O=C(CCNS(=O)(=O)c1ccc(Br)s1)NCc1ccccc1Cl | inactive
CC1CCN(S(=O)(=O)c2ccc3ncn(CC(=O)N(C)C4CCCCC4)c(=O)c3c2)CC1 | inactive
NC(=O)c1ccsc1NC(=O)COC(=O)COc1ccc(C=O)cc1 | inactive
O=C(CCNS(=O)(=O)c1ccccc1C(F)(F)F)NCc1ccc2c(c1)OCO2 | inactive
COc1ccc(S(=O)(=O)N2CCc3ccccc32)cc1C(=O)Nc1cc(S(C)(=O)=O)ccc1Cl | 9.2 µM (active)
Cc1ccc(C)c(Nc2nnc(-c3ccc(C)c(S(=O)(=O)N4CCCCC4)c3)c3ccccc23)c1 | 4.11 µM (active)
O=C(OCc1ccccc1)c1ccc(O)cc1 | inactive
COc1cccc(CNC(=O)CN2C(=O)CCc3cc(S(=O)(=O)N4CCOCC4)ccc32)c1 | inactive
COc1ccccc1C(=O)NNC(=O)c1ccc(NC(=O)c2ccccc2)cc1 | inactive
COc1ccc(-c2nc3c(s2)CCc2onc(-c4ccc(OC)cc4)c2-3)cc1 | 20.6 µM (active)
CN(Cc1c(F)cccc1Cl)C(=O)CNC(=O)c1ccc2c(c1)OCO2 | inactive
OC(COc1ccccc1)CN1CCN(c2cccc(Cl)c2)CC1 (stereo unspecified) | inactive
COc1ccc(/C=C/C(=O)NC(=S)NN2CCCCC2c2cccnc2)cc1 (stereo unspecified) | inactive
CC1(C)c2[nH]c3ccccc3c2C[C@H]2C(=O)N(N)CC(=O)N21 | inactive
Cc1cc(C)c(NC(=O)CN2CCOCCOCCOCCOCC2)c(C)c1 | inactive
COC(=O)CCCC1=CC2=CC(=O)C(C)(OC(=O)c3cccs3)C(=O)C2=CN1c1cccc(C#N)c1 (stereo unspecified) | inactive
COc1cccc(-c2ccc3c(c2)S(=O)(=O)c2cccc(C(=O)O)c2C3=O)c1OC | inactive
O=S1(=O)CCOC[C@H](CC2CCCCC2)N1Cc1ccc(F)cc1 | 2.51 µM (active)
Cn1cnnc1Sc1ccc(S(C)(=O)=O)cc1[N+](=O)[O-] | inactive
COC1=NC2=NCCN2C(OC)=N1 | inactive
CC(OC(=O)c1ccccc1N1C(=O)C2C3CCC(C3)C2C1=O)C(=O)c1ccccc1 (stereo unspecified) | inactive
CCNC(=O)c1cnn(-c2ccccc2)c1-c1ccccc1 | inactive

SMILES | Potency
O=C(NCCCn1ccnc1)c1ccccc1F | inactive
COc1ccccc1N1CCN(CCN2C(=O)c3ccccc3C(C)(C)C2=O)CC1 | 14.6 µM (active)
O=C(Cn1c[n+](CC(=O)c2ccc([N+](=O)[O-])cc2)cn1)c1ccc([N+](=O)[O-])cc1 | 16.4 µM (active)
COc1cc(C=NNC(=O)c2cccnc2)ccc1OC(=O)c1ccccc1F | inactive
CCc1ccc(N(C(=O)c2csnn2)C(C(=O)NC2CCCCC2)c2cccnc2)cc1 (stereo unspecified) | inactive
COc1ccc(N(CC(=O)N/N=C/c2cccc3c2OCCO3)S(=O)(=O)c2ccc(NC(C)=O)cc2)cc1 | inactive
CN(CC(=O)NCCc1ccc(S(N)(=O)=O)cc1)CC(=O)Nc1ccc(Cl)cc1 | inactive
COc1cccc(CC(=O)Nc2nc(-c3ccc(OC)c(OC)c3)cs2)c1 | inactive
O=[N+]([O-])c1cccc(/C=N/Nc2ncc(Br)cn2)c1 | inactive
C=CC1C(OC2OC(CO)C(O)C(O)C2O)OC=C(C(=O)OC)C1CC1CC(=O)CC(CC(=O)CCc2ccc(O)cc2)O1 (stereo unspecified) | inactive
COc1ccc(CCN2C(=O)N(c3cccc(OC)c3)C(=O)C2CC(=O)Nc2ccccc2)cc1 (stereo unspecified) | 18.4 µM (active)
Cc1ccccc1N1CCN(CCCN2C(=O)C3CCCCN3C2=O)CC1 (stereo unspecified) | inactive
COc1ccc(-c2nnc(SCC(=O)Nc3cccnc3Cl)n2C)cc1 | inactive
CSCCC(=O)N1CCCC(CNC(=O)c2ccccc2Cl)C1 (stereo unspecified) | inactive
COc1ccc(NC(=O)Nc2cccc(-c3noc(C)n3)c2)cc1 | inactive
Cc1ccc(S(=O)(=O)N2[C@@H](c3cccc4ccccc34)C(C(=O)O)=C[C@H]2C(C)(C)C)cc1 | inactive
CCn1c(SC)nc(O)c(C(c2ccc(OC)c(O)c2)c2c(O)nc(SC)n(CC)c2=O)c1=O | inactive
COc1cc(OC)cc(C2=Cc3ccccc3C(CC(=O)c3ccco3)N2c2ccc(-c3cnc(OC)nc3)cc2)c1 (stereo unspecified) | inactive
Cc1ccc2[nH]c(=O)c(CC(=O)O)c(-c3ccccc3)c2c1 | inactive
COc1ccc(-n2c(SCC(=O)Nc3ccc(Cl)c(C)c3)nc3n[nH]c(C)c3c2=N)cc1 | 13 µM (active)
CCc1ccc(S(=O)(=O)c2nnn3c2nc(NCc2ccccc2OC)c2cc(Cl)ccc23)cc1 | inactive
Cc1cc(-c2ccccc2)nc(N2CCC(C(=O)NC34CC5CC(CC(C5)C3)C4)CC2)n1 | inactive

SMILES | Potency
Cc1ccc(NC(=O)Cn2c(=O)n(-c3ccccc3)c(=O)c3c4c(sc32)CCCC4)cc1 | 14.6 µM (active)
COCCCNC(=O)C1CC(=O)N(CCc2ccc(F)cc2)C1 (stereo unspecified) | inactive
COc1ccc(N=Nc2c(-c3ccc(OC)cc3)[nH]oc2=O)cc1 | inactive
CC(=O)N1CCN(CC(=O)Nc2ccc(SC(F)F)cc2)CC1 | inactive
CC(CCc1ccccc1)NC(=O)c1cnc(Cl)c(Cl)c1 (stereo unspecified) | inactive
O=c1n(Cc2cccc(C(F)(F)F)c2)c2ccccc2c2nc(-c3ccccc3)nn12 | 23.1 µM (active)
Cc1ccc(C(=O)Oc2ccc(C(=S)N3CCOCC3)cc2)cc1 | inactive
Cc1cccc(C)c1NC(=O)N1CC=C(n2c(=O)[nH]c3ccccc32)CC1 | 14.6 µM (active)
CCC(=O)Nc1ccc2nn(-c3ccc(F)cc3)nc2c1 | inactive
CCS(=O)(=O)Nc1cc(C(=O)N2C[C@@H](C)O[C@@H](C)C2)c2c(c1)nc(-c1ccccc1)n2C | inactive
COc1cccc(NC(=O)CN(C)CC(=O)c2c(N)n(Cc3ccccc3)c(=O)n(C)c2=O)c1 | inactive
Cn1c(=O)n(C)c2cc(S(=O)(=O)Nc3ccc(F)cc3)ccc21 | 16.4 µM (active)
Cc1cc(Cl)c2oc(C(=O)N3CCC(O)(c4ccccc4)CC3)c(C)c2c1 | inactive
CC(=O)Nc1cccc(-c2cnc3ccccc3n2)c1 | inactive
O=C(CSc1ccc(-c2ccc(-n3cccn3)cc2)nn1)Nc1ccc([N+](=O)[O-])cc1 | inactive
O=C(O)CCN(Cc1ccccc1)S(=O)(=O)c1c(Cl)cccc1Cl | inactive
CC1(c2cccc(N)c2)OCCO1 | inactive
CCOC(=O)C1CCN(C(=O)c2cccc(S(=O)(=O)N(CC)c3ccccc3)c2)CC1 | 14.6 µM (active)

— PubChem BioAssay AID686979 (National Center for Advancing Translational Sciences (NCATS), 2013)
